Laboratory results: PubChem BioAssay (NCATS)
Records with an inconclusive call do not appear. A call without a number means that no potency is given here. Activity calls are given as the source filed them. Calls follow the shape of the dose curve; as a rule, active = well fitted curve in the direction sought with a large enough effect; inconclusive = small, poorly fitted or top-dose-only effect, or another doubt; inactive = no such curve, though single readings can be large; an effect the other way counts as inactive or inconclusive.
Potency is read from the fitted curve at half-maximal effect.

Experiment: Cell Viability - LYMP1-002 - Assay at 16 hr (AID 948)
Conditions: LYMP1-002 lymphoblastoid cell viability; series mostly up to 92.2 µM
Outline: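 Seed 2500 LYMP1-002 cells per well in complete medium and hold 5 hr at 37 C. Add compound across a concentration series and incubate 16 hr at 37 C. Add CellTiter-Glo, wait 30 min at room temperature, read luminescence.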
In the case of Oc1ccc2cc(SSc3ccc4cc(O)ccc4c3)ccc2c1, the Potency is reported as 50.1 µM (active). For Nc1ccc2cc3ccccc3cc2c1, the Potency was “inactive”. In the case of CN(C)c1ccc(C2(c3ccc(N(C)C)cc3)OC(=O)c3cc(N(C)C)ccc32)cc1, the Potency is reported as “inactive”. With Cc1cc(Nc2ccc(O)cc2)ccc1N the Potency was “inactive”. In the case of CO[C@H]1/C=C/O[C@@]2(C)Oc3c(C)c(O)c4c(O)c(c5c(c4c3C2=O)NC2(CCN(CC(C)C)CC2)N=5)=NC(=O)/C(C)=C\C=C\[C@H](C)[C@H](O)[C@@H](C)[C@@H](O)[C@@H](C)[C@H](OC(C)=O)[C@@H]1C, the Potency is reported as “inactive”. With Cc1cc(O)c(C(C)(C)C)cc1Sc1cc(C(C)(C)C)c(O)cc1C the Potency was 50.1 µM (active). With C=C(C)c1ccccc1 the Potency was “inactive”. With O=C1OC2(c3cc(Br)c(O)c(Br)c3Oc3c2cc(Br)c(O)c3Br)c2c(Cl)c(Cl)c(Cl)c(Cl)c21 the Potency was “inactive”. With ClC1=C(Cl)C(Cl)(Cl)C(Cl)=C1Cl the Potency was “inactive”. In the case of C/C=C1\C(=O)C[C@H]2[C@@H]3CCC4=CC(=O)CC[C@]4(C)[C@H]3CC[C@]12C, the Potency is reported as “inactive”. In the case of CC(=O)Nc1ccc(C(=O)CCl)cc1, the Potency is reported as 25.1 µM (active). With CCC(C)Nc1ccc(NC(C)CC)cc1 (configuration not stated) the Potency was 15.8 µM (active). For O=C=Nc1ccc(Cc2ccc(N=C=O)cc2)cc1, the Potency was “inactive”. With c1ccc2c(c1)ccc1cc3c(ccc4ccccc43)cc12 the Potency was “inactive”. In the case of CC/C(=C(\c1ccccc1)c1ccc(OCCN(C)C)cc1)c1ccc(O)cc1, the Potency is reported as “inactive”. With c1ccc2c(c1)-c1cccc3c1c-2cc1ccccc13 the Potency was “inactive”. With O=[N+]([O-])c1cc([N+](=O)[O-])c2ccc(S(=O)(=O)O)cc2c1O the Potency was “inactive”. With O=Cc1ccc(Cl)c(Cl)c1 the Potency was “inactive”.

Experiment: MultiTox-Fluor Cytotoxicity Assay - LYMP1-002 - Live Cells (AID 955);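 also: cells exposed to compound for 16 hours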
Conditions: LYMP1-002 lymphoblastoid live-cell protease fluorescence viability; series mostly up to 46.1 µM
Outline: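 LYMP1-002 lymphoblastoid cells; 2500 cells/well; 16 hr compound exposure, 37 C; MultiTox-Fluor reagent 60 min RT; live-cell fluorescence Ex/Em=405/510; qHTS concentration-response, Hill-equation AC50; tetraoctylammonium bromide positive control.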
For CN(C)c1ccc(C2(c3ccc(N(C)C)cc3)OC(=O)c3cc(N(C)C)ccc32)cc1, the Potency was “inactive”. For Cc1cc(Nc2ccc(O)cc2)ccc1N, the Potency was “inactive”. For CO[C@H]1/C=C/O[C@@]2(C)Oc3c(C)c(O)c4c(O)c(c5c(c4c3C2=O)NC2(CCN(CC(C)C)CC2)N=5)=NC(=O)/C(C)=C\C=C\[C@H](C)[C@H](O)[C@@H](C)[C@@H](O)[C@@H](C)[C@H](OC(C)=O)[C@@H]1C, the Potency was “inactive”. With Cc1cc(O)c(C(C)(C)C)cc1Sc1cc(C(C)(C)C)c(O)cc1C the Potency was 25.1 µM (active). For C=C(C)c1ccccc1, the Potency was “inactive”. For Cc1ccc(S(=O)(=O)Oc2ccc(N=Nc3ccc(-c4ccc(N=Nc5c(O)ccc6cc(S(=O)(=O)O)cc(S(=O)(=O)O)c56)c(C)c4)cc3C)cc2)cc1, the Potency was “inactive”. With O=C1OC2(c3cc(Br)c(O)c(Br)c3Oc3c2cc(Br)c(O)c3Br)c2c(Cl)c(Cl)c(Cl)c(Cl)c21 the Potency was “inactive”. In the case of ClC1=C(Cl)C(Cl)(Cl)C(Cl)=C1Cl, the Potency is reported as “inactive”. For C=CC(=O)OCCOCCOC(=O)C=C, the Potency was 15.8 µM (active). For C/C=C1\C(=O)C[C@H]2[C@@H]3CCC4=CC(=O)CC[C@]4(C)[C@H]3CC[C@]12C, the Potency was “inactive”. In the case of CNc1ccc(O)cc1, the Potency is reported as 12.6 µM (active). For CC(=O)Nc1ccc(C(=O)CCl)cc1, the Potency was 12.6 µM (active). For CCC(C)Nc1ccc(NC(C)CC)cc1 (configuration not stated), the Potency was 10 µM (active). With O=C=Nc1ccc(Cc2ccc(N=C=O)cc2)cc1 the Potency was “inactive”. For c1ccc2c(c1)ccc1cc3c(ccc4ccccc43)cc12, the Potency was “inactive”. In the case of c1ccc2c(c1)-c1cccc3c1c-2cc1ccccc13, the Potency is reported as “inactive”. For O=[N+]([O-])c1cc([N+](=O)[O-])c2ccc(S(=O)(=O)O)cc2c1O, the Potency was “inactive”. In the case of O=Cc1ccc(Cl)c(Cl)c1, the Potency is reported as “inactive”.

Experiment: MultiTox-Fluor Cytotoxicity Assay - LYMP1-002 - Dead Cells (AID 960); also: nearly all actives have a fitted effect of over 60% in size
Conditions: LYMP1-002 lymphoblastoid cells, dead-cell protease fluorescence; series mostly up to 46.1 µM
Outline: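 Readout: fluorescence at 485/520 from cell-impermeant bis-AAF-R110 cleaved by proteases leaking from damaged cells. LYMP1-002 lymphoblastoid line, 16 hr compound treatment at 37 C, concentration-response in qHTS format; Hill-equation AC50 values.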
For Oc1ccc2cc(SSc3ccc4cc(O)ccc4c3)ccc2c1, the Potency was “inactive”. For Nc1ccc2cc3ccccc3cc2c1, the Potency was “inactive”. For CO[C@H]1/C=C/O[C@@]2(C)Oc3c(C)c(O)c4c(O)c(c5c(c4c3C2=O)NC2(CCN(CC(C)C)CC2)N=5)=NC(=O)/C(C)=C\C=C\[C@H](C)[C@H](O)[C@@H](C)[C@@H](O)[C@@H](C)[C@H](OC(C)=O)[C@@H]1C, the Potency was “inactive”. For Cc1cc(O)c(C(C)(C)C)cc1Sc1cc(C(C)(C)C)c(O)cc1C, the Potency was 31.6 µM (active). For C=C(C)c1ccccc1, the Potency was “inactive”. In the case of ClC1=C(Cl)C(Cl)(Cl)C(Cl)=C1Cl, the Potency is reported as “inactive”. In the case of C=CC(=O)OCCOCCOC(=O)C=C, the Potency is reported as 25.1 µM (active). In the case of C/C=C1\C(=O)C[C@H]2[C@@H]3CCC4=CC(=O)CC[C@]4(C)[C@H]3CC[C@]12C, the Potency is reported as 25.1 µM (active). In the case of O=C1OC(O)C(C(Cl)Cl)=C1Cl (configuration not stated), the Potency is reported as 31.6 µM (active). For CC(=O)Nc1ccc(C(=O)CCl)cc1, the Potency was 15.8 µM (active). In the case of c1ccc2c(c1)ccc1cc3c(ccc4ccccc43)cc12, the Potency is reported as “inactive”. In the case of c1ccc2c(c1)-c1cccc3c1c-2cc1ccccc13, the Potency is reported as “inactive”. For O=[N+]([O-])c1cc([N+](=O)[O-])c2ccc(S(=O)(=O)O)cc2c1O, the Potency was “inactive”. For O=Cc1ccc(Cl)c(Cl)c1, the Potency was “inactive”.

Experiment: MultiTox-Fluor Cytotoxicity Assay - LYMP1-003 - Dead Cells (AID 961); also: nearly all actives have a fitted effect of over 70% in size
Conditions: LYMP1-003 lymphoblastoid cells, dead-cell protease fluorescence; series mostly up to 92.2 µM
Outline: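 Dead-cell protease release, detected as bis-AAF-R110 fluorescence at 485/520 nm, was measured in LYMP1-003 cells after 16 h compound treatment at 37 C. AC50 values came from Hill-modeled qHTS curves normalized to DMSO (0%) and 15 uM tetraoctylammonium bromide (100%).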
With Nc1ccc2cc3ccccc3cc2c1 the Potency was “inactive”. In the case of CN(C)c1ccc(C2(c3ccc(N(C)C)cc3)OC(=O)c3cc(N(C)C)ccc32)cc1, the Potency is reported as “inactive”. With Cc1cc(Nc2ccc(O)cc2)ccc1N the Potency was “inactive”. For CO[C@H]1/C=C/O[C@@]2(C)Oc3c(C)c(O)c4c(O)c(c5c(c4c3C2=O)NC2(CCN(CC(C)C)CC2)N=5)=NC(=O)/C(C)=C\C=C\[C@H](C)[C@H](O)[C@@H](C)[C@@H](O)[C@@H](C)[C@H](OC(C)=O)[C@@H]1C, the Potency was “inactive”. With Cc1cc(O)c(C(C)(C)C)cc1Sc1cc(C(C)(C)C)c(O)cc1C the Potency was 31.6 µM (active). For C=C(C)c1ccccc1, the Potency was “inactive”. For ClC1=C(Cl)C(Cl)(Cl)C(Cl)=C1Cl, the Potency was “inactive”. For C=CC(=O)OCCOCCOC(=O)C=C, the Potency was 20 µM (active). With O=C1OC(O)C(C(Cl)Cl)=C1Cl (configuration not stated) the Potency was 63.1 µM (active). With CNc1ccc(O)cc1 the Potency was 12.6 µM (active). In the case of CC(=O)Nc1ccc(C(=O)CCl)cc1, the Potency is reported as 25.1 µM (active). With CCC(C)Nc1ccc(NC(C)CC)cc1 (configuration not stated) the Potency was 12.6 µM (active). In the case of O=C=Nc1ccc(Cc2ccc(N=C=O)cc2)cc1, the Potency is reported as “inactive”. For c1ccc2c(c1)ccc1cc3c(ccc4ccccc43)cc12, the Potency was “inactive”. In the case of c1ccc2c(c1)-c1cccc3c1c-2cc1ccccc13, the Potency is reported as “inactive”. With O=[N+]([O-])c1cc([N+](=O)[O-])c2ccc(S(=O)(=O)O)cc2c1O the Potency was “inactive”. With O=Cc1ccc(Cl)c(Cl)c1 the Potency was “inactive”.
